# Tested on: MAP3K1
# Conditions: concentration: 1 μM, replicates: in singlicate; n = 1
# 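Further: KINOMEscan kinase panel screen.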
row,Compound,%Inh
1,CNc1nccc(-c2c(-c3ccc(F)cc3)ncn2C2CCN(C)CC2)n1 [SB-222903],0%
2,CCn1c(-c2ccncc2)nc2cnccc21 [SB-735216],10%
3,Clc1cc(Nc2ncnc3cc[nH]c23)ccc1OCc1ccccn1,7%
4,CN1CCC(n2cnc(-c3ccc(F)cc3)c2-c2ccnc(NC3CCNCC3)n2)CC1 [SB-229482],4%
5,Fc1ccc(-c2ncn(CCCNCc3ccccc3)c2-c2ccncc2)cc1,15%
6,Cc1ccc(NC(=O)c2cccc(C#N)c2)cc1-c1ccc(C(=O)Nc2ccncc2)cc1 [GSK1398463],12%
7,O=C(c1ccc(-c2cc(-c3c[nH]nc3-c3ccccn3)ccn2)cc1)N1CCCC1 [GW792479],0%
8,Cl.c1ccc(Cn2ccc3cc(Nc4ncnc5ccccc45)ccc32)cc1 [GW275568],0%
9,CS(=O)(=O)CCNCc1ccc(-c2ccc3ncnc(Nc4ccc(OCc5ccccc5)c(Cl)c4)c3c2)o1.Cl [GW574783],15%
10,CCC(CC)(CC)n1cnc2c(N)ncnc21 [SKF-97620],21%
11,CC(C)(C)OC(=O)NC1CCCN(c2cc(-c3ccc4c(N)n[nH]c4c3)nc(N)n2)C1 (centres unmarked) [GSK2286096],10%
12,O=C(Nc1ccccc1F)NC1CCN(c2ccnc(Nc3ccc(F)cc3)n2)C1 (centres unmarked) [GSK1379722],5%
13,Cl.c1ccc(Cn2ncc3cc(Nc4ncnc5ccccc45)ccc32)cc1 [GW273749],7%
14,CC(=O)Nc1n[nH]c2ncc(-c3ccccc3)cc12 [SB-548492],27%

# Reference: article PMC5540273 (PLoS ONE, 2017)
